AC50 and outcome data for 6 compounds are collected here from PubChem BioAssay (EPA / NIEHS).

Molecules are shown by their SMILES. Where “and” joins values, the source holds several entries; their conditions need not be identical. Equal values may be shown once. Some structures have more than one record in an assay (separate samples or runs), and their calls can disagree. Calls of active or inactive are those of the source. The calls were made as follows: active = hit-call score of the fitted dose curve at least 0.9, where 1 is the maximum; inactive = score below 0.9.

Read-out in assay [1]: Urokinase-type plasminogen activator receptor (uPAR), PLAUR (gene 5329)
As to the kind of experiment: BSK_4H_uPAR: BioMAP Diversity Plus: 4H Assay for Urokinase-type plasminogen activator receptor (uPAR) Biomarker Activity (AID 2283030). The settings on record: primary human endothelial cells (HUVEC); actives raise or lower the signal. A digest of the protocol: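 Cell-surface uPAR ELISA signal, measured 24 h after dosing human umbilical vein endothelial cells, was analyzed with bidirectional fitting relative to DMSO. Parallel SRB staining of total protein tracked overt cytotoxicity.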

Read-out in assay [2]: Vascular endothelial growth factor receptor 2 (Homo sapiens) (UniProt P35968)
The assay is described as follows: BSK_4H_VEGFRII: BioMAP Diversity Plus: 4H Assay for Vascular endothelial growth factor receptor 2 (VEGFR2) Biomarker Activity (AID 2283031).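 As to AC50: cell-surface VEGFR2 protein level quantified by ELISA.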 Conditions: primary human endothelial cells (HUVEC); actives raise or lower the signal. A digest of the protocol: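 ELISA read-out of VEGFRII in primary human umbilical vein endothelium, taken 24 h after chemical treatment. Responses are expressed relative to DMSO, with bidirectional fitting.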

Read-out in assay [3]: Human Leukocyte Antigen - DR isotype (HLADR), HLA-DRA (gene 3122)
As to the kind of experiment: BSK_BE3C_HLADR: BioMAP Diversity Plus: BE3C Assay for Human Leukocyte Antigen - DR isotype (HLADR) Biomarker Activity (AID 2283032). The settings on record: primary human bronchial epithelial cells; actives raise or lower the signal. The method in brief: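 Human primary bronchial epithelial cells (BE3C system) exposed to compound for 24 hours; cell-surface HLA-DR measured by ELISA, fitted bidirectionally relative to DMSO. Total protein by SRB in parallel cultures tracked cytotoxicity.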

Read-out in assay [4]: Vascular cell adhesion molecule 1 (VCAM1), VCAM1 (gene 7412)
As to the kind of experiment: BSK_4H_VCAM1: BioMAP Diversity Plus: 4H Assay for Vascular cell adhesion molecule 1 (VCAM1) Biomarker Activity (AID 2283033). Conditions: primary human endothelial cells (HUVEC); actives raise or lower the signal. A digest of the protocol:
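Primary human umbilical vein endothelial cells, 4H stimulation system, treated for 24 h; cell-surface VCAM-1 quantified by ELISA. Bidirectional fitting against DMSO; cytotoxicity tracked by SRB total-protein staining in parallel cultures.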

Read-out in assay [5]: Interferon-gamma inducible Protein 10 (IP10), CXCL10 (gene 3627)
The assay is described as follows: BSK_BE3C_IP10: BioMAP Diversity Plus: BE3C Assay for Interferon-gamma inducible Protein 10 (IP10) Biomarker Activity (AID 2283034). Conditions: primary human bronchial epithelial cells; actives raise or lower the signal. A digest of the protocol: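 Primary human bronchial epithelial cells, with IP-10 measured by ELISA 24 hours after chemical dosing. Bidirectional fit against DMSO; cytotoxicity checked by SRB total protein staining in parallel cultures.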

Read-out in assay [6]: Monokine induced gamma interferon (MIG), CXCL9 (gene 4283)
As to the kind of experiment: BSK_BE3C_MIG: BioMAP Diversity Plus: BE3C Assay for Monokine induced gamma interferon (MIG) Biomarker Activity (AID 2283035). Conditions: primary human bronchial epithelial cells; actives raise or lower the signal. A digest of the protocol:
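Primary human bronchial epithelial cells treated for 24 h; MIG levels measured by ELISA, fitted bidirectionally versus DMSO. Parallel SRB total-protein staining assessed cytotoxicity.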

Read-out in assay [7]: Transforming growth factor beta 1 (TGFb1), TGFB1 (gene 7040)
The assay is described as follows: BSK_BE3C_TGFb1: BioMAP Diversity Plus: BE3C Assay for Transforming growth factor beta 1 (TGFb1) Biomarker Activity (AID 2283036). Conditions: primary human bronchial epithelial cells; actives raise or lower the signal. A digest of the protocol:
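Primary human bronchial epithelial cells dosed with chemical; TGF-b1 measured by ELISA 24 h after dosing. Bidirectional curve fitting against DMSO negative control; SRB total-protein staining in parallel cultures gauged cytotoxicity.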

Read-out in assay [8]: Plasminogen activator inhibitor-1 (PAI1), SERPINE1 (gene 5054)
The assay is described as follows: BSK_BE3C_PAI1: BioMAP Diversity Plus: BE3C Assay for Plasminogen activator inhibitor-1 (PAI1) Biomarker Activity (AID 2283037). The settings on record: primary human bronchial epithelial cells; actives raise or lower the signal. A digest of the protocol:
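Primary human bronchial epithelial cells (BE3C system) exposed 24 h; PAI-1 quantified by ELISA. Parallel sulforhodamine B staining of total protein flags cytotoxicity. Bidirectional fit versus DMSO.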

Read-out in assay [9]: urokinase plasminogen activator (uPA), PLAU (gene 5328)
As to the kind of experiment: BSK_BE3C_uPA: BioMAP Diversity Plus: BE3C Assay for urokinase plasminogen activator (uPA) Biomarker Activity (AID 2283038).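 As to outcome: uPA protein level quantified by ELISA in cell cultures; uPA read one day after compound addition.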 Conditions: primary human bronchial epithelial cells; actives raise or lower the signal. The method in brief: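 Bronchial epithelial cells (human, primary); chemical 24 h; uPA by ELISA; bidirectional fit vs DMSO. SRB (0.1%, after 10% TCA fixation, 560 nm) in parallel cultures for cytotoxicity.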

Read-out in assay [10]: Urokinase-type plasminogen activator receptor (uPAR), PLAUR (gene 5329)
As to the kind of experiment: BSK_BE3C_uPAR: BioMAP Diversity Plus: BE3C Assay for Urokinase-type plasminogen activator receptor (uPAR) Biomarker Activity (AID 2283039).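 As to outcome: cells exposed to compound for one day before measurement.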 The settings on record: primary human bronchial epithelial cells; actives raise or lower the signal. The method in brief:
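Primary human bronchial epithelial cells dosed for 24 h; uPAR quantified by ELISA with bidirectional fitting against DMSO. Overt cytotoxicity assessed in parallel cultures by SRB total-protein staining (0.1% SRB, 560 nm).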

Read-out in assay [11]: Interleukin-6 (IL6), IL6 (gene 3569)
As to the kind of experiment: BSK_CASM3C_IL6: BioMAP Diversity Plus: CASM3C Assay for Interleukin-6 (IL6) Biomarker Activity for (AID 2283040). Conditions: primary human coronary artery smooth muscle cells; actives raise or lower the signal.

Read-out in assay [12]: Tissue plasminogen activator (tPA), PLAT (gene 5327)
As to the kind of experiment: BSK_BE3C_tPA: BioMAP Diversity Plus: BE3C Assay for Tissue plasminogen activator (tPA) Biomarker Activity (AID 2283041).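 As to outcome: tPA level quantified by ELISA one day after compound addition.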 The settings on record: primary human bronchial epithelial cells; actives raise or lower the signal. The method in brief:
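Primary human bronchial epithelial cells in the BE3C system, exposed to compound for 24 h. tPA was quantified by ELISA; DMSO served as baseline, with gain or loss of signal fitted. Cytotoxicity checked in parallel cultures by SRB total-protein staining.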

Read-out in assay [13]: Interleukin-8 (IL8), CXCL8 (gene 3576)
As to the kind of experiment: BSK_CASM3C_IL8: BioMAP Diversity Plus: CASM3C Assay for Interleukin-8 (IL8) Biomarker Activity (AID 2283042).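 Also: IL-8 protein level quantified by ELISA.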 Conditions: primary human coronary artery smooth muscle cells; actives raise or lower the signal.

Read-out in assay [14]: Human Leukocyte Antigen - DR isotype (HLADR), HLA-DRA (gene 3122)
As to the kind of experiment: BSK_CASM3C_HLADR: BioMAP Diversity Plus: CASM3C Assay for Human Leukocyte Antigen - DR isotype (HLADR) Biomarker Activity (AID 2283043).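 Also: cell-surface HLA-DR protein level quantified by ELISA.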 The settings on record: primary human coronary artery smooth muscle cells; actives raise or lower the signal.

Read-out in assay [15]: Macrophage colony-stimulating factor (MCSF), CSF1 (gene 1435)
The assay is described as follows: BSK_CASM3C_MCSF: BioMAP Diversity Plus: CASM3C Assay for Macrophage colony-stimulating factor (MCSF) Biomarker Activity (AID 2283044).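 Also: M-CSF protein amount quantified by ELISA after 24 h exposure.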 Conditions: primary human coronary artery smooth muscle cells; actives raise or lower the signal.

Read-out in assay [16]: Low-density lipoprotein receptor (LDLR), LDLR (gene 3949)
The assay is described as follows: BSK_CASM3C_LDLR: BioMAP Diversity Plus: CASM3C Assay for Low-density lipoprotein receptor (LDLR) Biomarker Activity (AID 2283045).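 Also: LDLR protein level on the cell surface quantified by ELISA.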 The settings on record: primary human coronary artery smooth muscle cells; actives raise or lower the signal.

Read-out in assay [17]: Monocyte Chemoattractant Protein-1 (MCP1), CCL2 (gene 6347)
As to the kind of experiment: BSK_CASM3C_MCP1: BioMAP Diversity Plus: CASM3C Assay for Monocyte Chemoattractant Protein-1 (MCP1) Biomarker Activity (AID 2283046).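 Also: MCP-1 level quantified by ELISA 24 h after dosing.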 Conditions: primary human coronary artery smooth muscle cells; actives raise or lower the signal.

The nature of assay [18]: BSK_CASM3C_Proliferation: Cell Proliferation Assessment in the BioMAP Diversity Plus: CASM3C Assay (AID 2283047).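 Also: sulforhodamine B total protein stain as relative cell number at 560 nm; sub-confluent cells exposed 48 h before staining; fitted both ways against DMSO so gain or loss of cell number.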 The settings on record: primary human coronary artery smooth muscle cells.
Read-out in assay [19]: Monokine induced gamma interferon (MIG), CXCL9 (gene 4283)
The assay is described as follows: BSK_CASM3C_MIG: BioMAP Diversity Plus: CASM3C Assay for Monokine induced gamma interferon (MIG) Biomarker Activity (AID 2283048). Conditions: primary human coronary artery smooth muscle cells; actives raise or lower the signal.

Read-out in assay [20]: serum amyloid A (SAA), SAA1 (gene 6288)
The assay is described as follows: BSK_CASM3C_SAA: BioMAP Diversity Plus: CASM3C Assay for serum amyloid A (SAA) Biomarker Activity (AID 2283049).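 Also: SAA protein level quantified by ELISA.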 Conditions: primary human coronary artery smooth muscle cells; actives raise or lower the signal.

Take `COc1ccc(C(=O)/C(Br)=C\C(=O)O)cc1`: the AC50 – broadly, the concentration giving half of the maximal activity seen – was 32.5 µM (active) and 32.2 µM (active) in assay [1]; 29.8 µM (active) in assay [2]; 26.8 µM (active) and 20 µM (active) in [3]; 22.1 µM (active) and 20 µM (active) in assay [4]; 20 µM (active) in assay [5]; 28.8 µM (active) in [6]. Also, the AC50 was 8.23 µM (active) in assay [7]; 8.24 µM (active) in [8]; 20 µM (active) in [9]; 20 µM (active) and 23.2 µM (active) in assay [11]; 4.45 µM (active) in assay [12]; 35.4 µM (active) and 29.1 µM (active) in [13]. For the same compound, the AC50 is 6.86 µM (active) and 20.6 µM (active) in [14]; 20 µM (active) and 29.7 µM (active) in [15]; 13.2 µM (active) and 26.7 µM (active) in assay [16]; 30 µM (active) and 31.1 µM (active) in assay [17]; 4.88 µM (active) and 24.3 µM (active) in assay [18]; 29.2 µM (active) and 31 µM (active) in assay [19]. Moreover, the AC50 in [20] was 11.4 µM (active). In addition, the result in assay [2], in [6], in [7], in assay [8], in [9] and in assay [10] was inactive. The result in assay [12] and in assay [20] was inactive.

Turning to `CCOC(=O)C1=NOC(c2ccccc2)(c2ccccc2)C1`, the outcome in assay [1], in assay [2], in assay [3], in assay [4], in [5] and in [6] was inactive. For the same compound, the result in assay [7], in assay [8], in assay [9], in assay [10], in assay [11] and in [12] was inactive. The outcome in assay [13], in assay [14], in [15], in assay [16], in assay [17] and in assay [18] was inactive. Also, the outcome in assay [19] and in [20] was inactive.

Turning to `c1ccc2c(c1)[nH]c1ccccc12`, the result in assay [1], in [2], in [4], in assay [5], in [6] and in [7] was inactive. The result in assay [8], in assay [9], in assay [10], in assay [11], in [12] and in assay [13] was inactive. Further, the result in [14], in assay [15], in assay [16], in [17], in assay [18] and in assay [19] was inactive. Besides, the outcome in assay [20] was inactive. Moreover, the AC50 in assay [5] is 20.1 µM (active).

Take `Oc1c(Cl)cc(Cl)c(Cl)c1Cl`: the AC50 is 20 µM (active) in [1]; 20 µM (active) in assay [4]; 20 µM (active) in assay [5]; 7.51 µM (active) in assay [8]; 6.07 µM (active) in [9]; 20 µM (active) in assay [10]. Also, in assay [11], the AC50 is 383 nM (active). Also, the outcome in [2], in [6], in assay [7], in [12], in assay [13] and in assay [14] was inactive. The outcome in [15], in assay [16], in [17], in assay [18], in assay [19] and in assay [20] was inactive.

For `Nc1ccc(C(=O)O)cc1`, the outcome in assay [1], in [2], in [3], in [4], in assay [5] and in assay [6] was inactive. Further, the result in assay [7], in assay [8], in [9], in [10], in assay [11] and in assay [12] was inactive. Moreover, the result in [13], in assay [14], in assay [15], in assay [16], in [17] and in [18] was inactive. Besides, the result in assay [19] and in [20] was inactive.

Take `O=C(Cl)c1c(Cl)c(Cl)c(C(=O)Cl)c(Cl)c1Cl`: the outcome in assay [1], in [2], in assay [3], in assay [4], in assay [5] and in [6] was inactive. In addition, the outcome in [7], in [8], in assay [9], in assay [10], in [11] and in assay [12] was inactive. Also, the outcome in assay [13], in assay [14], in assay [15], in assay [16], in [17] and in assay [18] was inactive. Besides, the outcome in assay [19] and in assay [20] was inactive.
